Reference: PubChem BioAssay
Activity calls are given as the source filed them. Unless noted, how the calls were made is not given here.

Key:
[1] = anti-His antibody binders, primary screen, artefact control for SMM control protein annotation, biochemical, small-molecule microarray, 635 nm fluorescence (AID 1128); conditions: anti-His Alexa647 antibody binding, higher = more signal;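 further: score merges feature fluorescence with signal-to-noise for each printed compound spot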
[2] = test system: Human papillomavirus type 1a E7 protein (residues 1-88); assay: HPV1a E7 small-molecule binders, primary screen, biochemical, small-molecule microarray, residues 1-88, 635 nm (AID 1129); conditions: small-molecule microarray binding, fluorescence 635 nm; higher = more signal
[3] = target: Focal adhesion kinase 1 (Homo sapiens) (UniProt Q05397); assay: small-molecule microarray binders of FAK, primary screen, biochemical, 635/667 nm fluorescence, BSA, DTT (AID 1130); conditions: PTK2 binding, 635 nm fluorescence, higher = more signal;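 further: composite of spot emission at 667 nm and signal to noise over triplicate slides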
[4] = test system: Fibrinogen (Alexa647-labelled); assay: fibrinogen binders on compound microarrays, profiling panel, artefact control for SMM control-protein annotation, biochemical, small-molecule microarray, 635/667 nm fluorescence (AID 1131); conditions: fibrinogen-A647 binding fluorescence, higher = more signal;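 further: z-score merges 667 nm fluorescence with per-spot signal-to-noise over triplicate slides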
[5] = target: Follistatin (Homo sapiens) (UniProt P19883); assay: follistatin binders on small-molecule microarrays, primary screen, biochemical, small-molecule microarray, 635/667 nm fluorescence (AID 1132); conditions: FST binding, 635 nm fluorescence, higher = more signal
[6] = target: Fibroblast growth factor 2 (Homo sapiens) (UniProt P09038); assay: FGF2 binders on small-molecule microarrays, primary screen, biochemical, small-molecule microarray, 635/667 nm fluorescence (AID 1133); conditions: small-molecule microarray binding, FGF2, fluorescence 635/667; higher = more signal
[7] = mitochondrial membrane potential change in A549 cells, profiling panel, cell-based, JC-1 fluorescence, basal, 24 h, 100 nL (AID 1138); conditions: higher = more signal;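 further: A549 lung adenocarcinoma cells under basal conditions with no added stimulus; test concentration not given here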
[8] = test system: Lefty1; assay: Lefty1 binders on small-molecule microarrays, primary screen, biochemical, small-molecule microarray, 635/667 nm fluorescence (AID 1139); conditions: small-molecule microarray binding, fluorescence 635/667; higher = more signal
[9] = test system: wheat germ agglutinin (Triticum aestivum), Alexa647-labelled; assay: wheat germ agglutinin binders on compound microarrays, profiling panel, artefact control for SMM control-protein annotation, biochemical, small-molecule microarray, 635/667 nm fluorescence (AID 1140); conditions: WGA-A647 binding, 635 nm fluorescence, higher = more signal;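 further: score merges 667 nm feature emission with signal to noise over triplicate slides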
[10] = target: Luciferin 4-monooxygenase (Photinus pyralis) (UniProt P08659); assay: firefly luciferase enzyme inhibitors, primary screen, biochemical, luminescence, purified enzyme, 2006 set (AID 1141); conditions: SteadyGlo luminescence, 30 min, higher = more signal, called active from +8 up or from −8 down;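 further: cell-free assay with purified firefly luciferase at 100 ng per well in PBS; test concentration not given here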
[11] = test system: Wnt5a (protein binding on small-molecule microarray); assay: Wnt5a binders on small-molecule microarray, primary screen, biophysical, 635/667 nm fluorescence (AID 1142); conditions: 635 nm fluorescence, higher = more signal;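 further: fluorescence read at 667 nm with signal to noise per printed feature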
[12] = cell viability in Huh7 cells, primary screen, cytotoxicity control for HCV replication inhibitor project, CellTiter-Glo luminescence, basal, 48 h (AID 1143); conditions: Huh7 HCV replicon, higher = more signal, called active from +8 up or from −8 down;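 further: Huh7 hepatoma cells carrying a hepatitis C replication reporter with no stimulus; test concentration not given here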
[13] = P. aeruginosa biofilm formation inhibitors, primary screen, PAO1 strain, BacTiter-Glo luminescence, LB-PBS (AID 1144); conditions: 12 h, higher = more signal
[14] = CREB reporter modulators without forskolin, primary screen, cell-based, PC12, CRE-LacZ reporter, unstimulated (AID 1145); conditions: no forskolin, luminescence, 4.5 h, higher = more signal, called active from +8 up or from −8 down
[15] = CREB reporter modulators under forskolin, primary screen, cell-based, PC12, CRE-LacZ reporter, forskolin-stimulated (AID 1146); conditions: luminescence, 4.5 h, higher = more signal, called active from +8 up or from −8 down;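 further: PC12 cells with 6xCRE LacZ reporter stimulated by forskolin 10 µM; beta-galactosidase reporter signal reflecting CREB driven transcription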
[16] = target: Streptavidin (Streptomyces avidinii) (UniProt P22629); assay: streptavidin binders on small-molecule microarray, primary screen, artefact control for SMM compound annotation, biophysical, 635/667 nm fluorescence (AID 1147); conditions: streptavidin binding, higher = more signal;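 further: signal reflects streptavidin binding to arrayed compounds as a control protein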
[17] = small-molecule binders of probe aInhba, primary screen, biochemical, small-molecule microarray, 635/667 nm fluorescence (AID 1148); conditions: higher = more signal;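 further: score merges 667nm spot fluorescence with signal-to-noise for antibody binding to printed compounds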
[18] = target: Torsin-1A (Homo sapiens) (UniProt O14656); assay: torsin A binders from cell lysate, primary screen, small-molecule microarray, wild-type, 635/667 nm (AID 1149); conditions: COS7 hTOR1A-WT lysate, 635 nm fluorescence, higher = more signal
[19] = target: Torsin-1A (Homo sapiens) (UniProt O14656); assay: small-molecule binders of mutant TOR1A in lysate, primary screen, cell lysate, small-molecule microarray, COS7 lysate, 635/667 nm fluorescence (AID 1150); conditions: COS7 hTOR1A mutant lysate, 635 nm fluorescence, higher = more signal;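 further: score pools 667 nm emission and signal to noise measuring lysate protein binding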
[20] = test system: Sonic hedgehog protein (Shh); assay: small-molecule binders of Shh protein, primary screen, biochemical, small-molecule microarray, 635/667 nm fluorescence (AID 1151); conditions: small-molecule microarray binding, 635 nm fluorescence; higher = more signal;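 further: Shh protein binding to compounds spotted on small-molecule microarray slides; score combines spot fluorescence intensity with signal-to-noise across triplicate slides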

Sequence of Streptavidin (Streptomyces avidinii) (P22629 whole entry, looked up): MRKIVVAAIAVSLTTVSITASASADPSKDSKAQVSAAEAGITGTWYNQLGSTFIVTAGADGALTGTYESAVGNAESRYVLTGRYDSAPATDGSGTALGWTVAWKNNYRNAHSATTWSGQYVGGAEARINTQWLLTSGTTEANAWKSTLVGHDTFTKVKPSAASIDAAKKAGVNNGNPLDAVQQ
Sequence of Fibroblast growth factor 2 (Homo sapiens) (P09038 whole entry, looked up): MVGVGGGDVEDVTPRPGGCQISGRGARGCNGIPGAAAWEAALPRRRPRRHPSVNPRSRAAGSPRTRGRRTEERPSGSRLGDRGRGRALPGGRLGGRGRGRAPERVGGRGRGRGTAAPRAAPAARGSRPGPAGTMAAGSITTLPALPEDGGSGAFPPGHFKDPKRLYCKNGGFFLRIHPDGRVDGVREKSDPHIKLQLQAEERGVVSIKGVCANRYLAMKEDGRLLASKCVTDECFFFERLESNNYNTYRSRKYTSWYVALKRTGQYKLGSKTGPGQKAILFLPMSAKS
Sequence of Torsin-1A (Homo sapiens) (O14656 whole entry, looked up): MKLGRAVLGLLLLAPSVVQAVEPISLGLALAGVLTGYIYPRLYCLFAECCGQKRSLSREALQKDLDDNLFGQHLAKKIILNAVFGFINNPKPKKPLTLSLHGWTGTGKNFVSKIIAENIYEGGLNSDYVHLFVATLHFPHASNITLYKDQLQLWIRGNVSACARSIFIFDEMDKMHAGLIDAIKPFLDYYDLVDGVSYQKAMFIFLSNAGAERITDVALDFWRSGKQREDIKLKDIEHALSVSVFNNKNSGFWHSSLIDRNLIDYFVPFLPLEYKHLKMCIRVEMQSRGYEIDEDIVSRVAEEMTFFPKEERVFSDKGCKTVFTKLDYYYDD
Sequence of Luciferin 4-monooxygenase (Photinus pyralis) (P08659 whole entry, looked up): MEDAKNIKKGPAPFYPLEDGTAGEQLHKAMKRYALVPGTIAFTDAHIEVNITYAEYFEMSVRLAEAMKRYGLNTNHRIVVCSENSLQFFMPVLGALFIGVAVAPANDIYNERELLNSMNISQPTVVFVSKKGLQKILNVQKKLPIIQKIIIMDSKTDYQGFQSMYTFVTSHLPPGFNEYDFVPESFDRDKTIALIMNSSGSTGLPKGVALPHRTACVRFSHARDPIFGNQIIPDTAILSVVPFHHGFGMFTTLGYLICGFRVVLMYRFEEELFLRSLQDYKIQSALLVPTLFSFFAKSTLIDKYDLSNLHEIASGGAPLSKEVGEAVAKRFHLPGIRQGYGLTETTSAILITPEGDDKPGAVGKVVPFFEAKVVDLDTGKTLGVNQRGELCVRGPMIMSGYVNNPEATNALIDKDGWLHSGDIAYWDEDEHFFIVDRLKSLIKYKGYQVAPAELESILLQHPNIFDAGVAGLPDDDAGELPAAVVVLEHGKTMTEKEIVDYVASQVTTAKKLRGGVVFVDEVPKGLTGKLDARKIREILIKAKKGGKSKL
Sequence of Follistatin (Homo sapiens) (P19883 whole entry, looked up): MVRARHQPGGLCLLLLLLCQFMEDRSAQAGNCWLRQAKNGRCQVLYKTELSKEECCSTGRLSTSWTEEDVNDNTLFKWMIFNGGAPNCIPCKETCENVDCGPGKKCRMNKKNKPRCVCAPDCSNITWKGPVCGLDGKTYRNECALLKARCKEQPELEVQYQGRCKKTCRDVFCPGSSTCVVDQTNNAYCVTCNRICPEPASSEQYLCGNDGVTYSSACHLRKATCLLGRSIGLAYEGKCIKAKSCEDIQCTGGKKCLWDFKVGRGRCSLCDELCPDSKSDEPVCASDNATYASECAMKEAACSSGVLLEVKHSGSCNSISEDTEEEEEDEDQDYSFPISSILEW
Sequence of Focal adhesion kinase 1 (Homo sapiens) (Q05397 whole entry, looked up): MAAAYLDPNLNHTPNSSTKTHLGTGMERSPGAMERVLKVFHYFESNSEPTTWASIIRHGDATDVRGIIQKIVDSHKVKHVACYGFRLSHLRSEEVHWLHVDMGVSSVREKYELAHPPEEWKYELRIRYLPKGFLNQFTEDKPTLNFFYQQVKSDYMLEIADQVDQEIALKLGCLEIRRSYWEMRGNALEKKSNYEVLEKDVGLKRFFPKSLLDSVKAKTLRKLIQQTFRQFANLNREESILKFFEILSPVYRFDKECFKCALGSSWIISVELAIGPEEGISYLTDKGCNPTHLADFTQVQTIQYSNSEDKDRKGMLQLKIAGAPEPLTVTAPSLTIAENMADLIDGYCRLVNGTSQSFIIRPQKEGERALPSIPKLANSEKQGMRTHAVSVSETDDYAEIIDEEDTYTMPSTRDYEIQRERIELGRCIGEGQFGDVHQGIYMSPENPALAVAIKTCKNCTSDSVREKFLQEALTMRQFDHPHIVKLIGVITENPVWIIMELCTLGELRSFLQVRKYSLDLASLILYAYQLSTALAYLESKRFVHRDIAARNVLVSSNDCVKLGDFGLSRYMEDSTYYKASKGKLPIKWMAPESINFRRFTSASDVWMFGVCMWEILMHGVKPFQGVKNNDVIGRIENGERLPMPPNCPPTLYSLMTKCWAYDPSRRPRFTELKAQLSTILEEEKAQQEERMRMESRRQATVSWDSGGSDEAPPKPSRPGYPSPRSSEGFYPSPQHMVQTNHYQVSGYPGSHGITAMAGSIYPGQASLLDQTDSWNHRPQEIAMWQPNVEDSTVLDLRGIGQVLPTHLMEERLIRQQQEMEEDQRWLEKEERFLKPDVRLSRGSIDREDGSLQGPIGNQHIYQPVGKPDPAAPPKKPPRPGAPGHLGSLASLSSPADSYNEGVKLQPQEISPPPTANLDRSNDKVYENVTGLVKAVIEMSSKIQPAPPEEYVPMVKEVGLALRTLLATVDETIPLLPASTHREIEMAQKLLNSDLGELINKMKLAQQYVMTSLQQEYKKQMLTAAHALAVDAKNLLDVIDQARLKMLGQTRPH

| SMILES | composite z-score [1] | composite z-score [2] | composite z-score [3] | composite z-score [4] | composite z-score [5] | composite z-score [6] | z-score [7] | composite z-score [8] | composite z-score [9] | z-score [10] | composite z-score [11] | z-score [12] | z-score [13] | z-score [14] | z-score [15] | composite z-score [16] | composite z-score [17] | composite z-score [18] | composite z-score [19] | composite z-score [20] |
| --- | --- | --- | --- | --- | --- | --- | --- | --- | --- | --- | --- | --- | --- | --- | --- | --- | --- | --- | --- | --- |
| CC(C)=CCCC(C)=CC(O)C1C=CC2C(=O)N(c3ccccc3)C(=O)C2N1Nc1ccc(C(C)C)cc1 (stereo not given) | 0.491 | 1.22 | 0.526 | 0.998 | 1.12 | -0.373 | 0.0344 | 0.262 | 1.03 | 0.43 (inactive) | 0.15 | -0.11 (inactive) | -0.603 (inactive) | 0.44 (inactive) | 0.204 (inactive) | 1.33 | -0.0087 | -0.728 | -0.151 | -0.309 |
| O=C1O[C@@H](c2ccccc2)[C@@H](c2ccccc2)N2[C@@H](c3ccccc3OCCO)[C@]3(C(=O)Nc4ccc(C#CC5(O)CCCCCC5)cc43)[C@@H](C(=O)N3CCN(c4ncccn4)CC3)[C@H]12 | 1.25 | 1.2 | 0.564 | 0.885 | 1.03 | 1.15 | -0.758 | 0.62 | 0.742 | -1.39 (inactive) | 0.133 | -2.72 (inactive) | 0.703 (inactive) | 0.209 (inactive) | 2.96 (inactive) | 0.077 | 0.0074 | 0.987 | 0.808 | 1.11 |
| CCOC(=O)C[C@H]1[C@H](OC(=O)c2ccc(C(=O)c3ccccc3)cc2)[C@@H](NC(=O)Cc2ccc(OC)cc2)c2cc(OCCCO)ccc2N1C(=O)c1ccc2ccccc2n1 | 0.325 | 0.727 | -0.314 | 0.858 | 0.513 | 0.312 | 0.842 | 0.735 | -0.028 | -0.849 (inactive) | 0.112 | 0.0378 (inactive) | -0.193 (inactive) | 0.745 (inactive) | -0.668 (inactive) | 0.619 | 0.158 | -0.202 | 0.561 | 0.671 |
| CC(C)OC(=O)C=C1C[C@@H](c2cccc(Cl)c2)O[C@@H](c2cccc(Cl)c2)O1 | 1.72 | 0.824 | 0.526 | -0.105 | -0.545 | -0.122 | -0.143 | -1.1 | 0.751 | 0.924 (inactive) | -0.0889 | -0.0636 (inactive) | -0.179 (inactive) | 0.192 (inactive) | 1.03 (inactive) | 0.776 | 0.0956 | 0.686 | -0.365 | -1.16 |
| C=CCN(Cc1ccccc1)C(=O)C(c1cccs1)N(C(=O)/C=C\C(=O)O)c1ccc(CCOCCO)cc1 (stereo not given) | -0.709 | -0.755 | -0.618 | -1.23 | -1.32 | -0.78 | 1.37 | -1.16 | -1.01 | -3.88 (inactive) | -0.913 | -0.0564 (inactive) | -1.75 (inactive) | -0.0737 (inactive) | -0.771 (inactive) | -1.82 | -0.133 | -2.08 | -2.48 | -0.595 |
| CS(=O)(=O)CCOC(=O)C1=CC(CCCO)=CC(C2CC2)N(Cc2cc3c(cc2Br)OCO3)C=C1C(=O)OCCS(C)(=O)=O (stereo not given) | 1.97 | 0.419 | -0.0438 | 1.01 | 1.18 | 0.198 | 1.29 | 0.477 | 1.15 | -0.395 (inactive) | 0.0339 | -0.737 (inactive) | -0.453 (inactive) | -0.0424 (inactive) | 0.926 (inactive) | 0.635 | -0.0695 | 0.913 | 1.03 | 0.358 |
| CCOC(=O)C[C@H]1[C@H](OC(=O)c2ccc(-c3ccccc3)cc2)[C@@H](NC(=O)c2ccccc2)c2cc(OCCCO)ccc2N1C(=O)c1ccc2ccccc2n1 | 0.241 | 1.06 | 0.426 | 0.836 | -0.0321 | -0.0974 | -0.0602 | -0.329 | 0.693 | 0.0119 (inactive) | 0.278 | 0.775 (inactive) | 0.577 (inactive) | -0.882 (inactive) | -0.127 (inactive) | 0.255 | 0.368 | 0.181 | 0.757 | -0.0315 |
| C=CCOC(=O)[C@H]1[C@@H]2C(=O)O[C@@H](c3ccccc3)[C@@H](c3ccccc3)N2[C@@H](c2ccc(OCCOC(=O)[C@@H]3C[C@@H]4C(=O)N5CCC[C@H]5C(=O)N4[C@@H]3c3cccc(OCCO)c3)cc2)[C@]12C(=O)Nc1ccc(I)cc12 | 1.55 | 1.2 | 0.402 | 0.726 | 1.45 | 1.4 | -0.838 | 1.38 | 0.458 | -1.12 (inactive) | 0.535 | -0.402 (inactive) | -0.615 (inactive) | 0.423 (inactive) | -0.633 (inactive) | 0.763 | 0.944 | 0.821 | 0.573 | 2.18 |
| CCCCN1CC=CC23O[C@@H]4C=CCOC(=O)[C@@H]4[C@H]2C(=O)N(CCCCCCO)[C@@H]3C1=O (stereo not given in full) | -0.818 | -0.544 | 0.717 | -2.1 | -1.55 | -0.802 | 0.00246 | -1.25 | -1.24 | -0.419 (inactive) | -0.575 | 0.205 (inactive) | 1.05 (inactive) | -0.0899 (inactive) | 1.12 (inactive) | -1.35 | -0.249 | -0.873 | -0.748 | -0.711 |
| CCCC=C(CCC)[C@@H](NC(=O)OCC(C)C)c1ccccc1 | 0.665 | 1.15 | 0.172 | 0.471 | 0.978 | 0.16 | -0.138 | 0.822 | 0.126 | 0.936 (inactive) | 1.33 | -3.28 (inactive) | 0.173 (inactive) | 0.766 (inactive) | 1.43 (inactive) | 0.576 | 0.613 | 0.0387 | -0.0475 | 0.661 |
